Measurements published in PubChem BioAssay (NCATS).
This is one part of the list. Records with an inconclusive call do not appear. Activity calls are given as the source filed them. The call rests on the fitted dose curve; in most records, active means well fitted inhibition curve with a large enough effect; inconclusive means small, poorly fitted or top-dose-only effect; inactive means no such curve, though single readings can be large or run the other way.

Target: RecQ-like DNA helicase BLM (Homo sapiens) (UniProt P54132)
Test: qHTS for Inhibitors of WRN Helicase: BLM Helicase Counterscreen for WRN Inhibitors (AID 720503); further: nearly all actives have a fitted effect of over 60% in size
Details: Recombinant BLM helicase DNA unwinding, red fluorescence; series mostly up to 57.1 µM; activity change, negative = inhibition: at the top concentration
From the text: Inhibition of DNA repair is proposed as a strategy for combating cancer. Synthetic lethality is an approach that exploits preexisting DNA repair deficiencies in certain tumors to develop inhibitors of DNA repair pathways that compensate for the tumor-associated DNA repair deficiency. Because helicases play critical roles in the DNA damage response and in DNA repair, particularly in actively dividing and replicating cells, characterization of synthetic lethal relationships of DNA helicases may be of value in developing improved anticancer treatment strategies; moreover, small molecules that specifically target a given DNA helicase may be useful for understanding its role in cellular nucleic acid metabolism. The goal of this project is to identify small molecule, non-covalent chemical inhibitors of the Werner syndrome (WS) helicase (WRN), which plays an important role in cell proliferation, the replication stress response, and DNA repair. […] The WRN gene product that is defective in the chromosomal instability disorder has DNA helicase and exonuclease activities and interacts with a number of nuclear proteins to maintain genomic stability. A 1536-well format, fluorescence based, high-throughput screen (AID 651768) has been developed in collaboration with the Brosh Laboratory at the National Institute of Aging (NIA) to screen for inhibitors of the WRN. This counterscreen is used to determine the activity of the validated WRN inhibitors against another related helicase, the Bloom's syndrome (BLM) helicase. […] NIH Chemical Genomics Center [NCGC] NIH Molecular Libraries Probe Centers Network [MLPCN] MLPCN Grant: MH096530 Assay Submitter (PI): Robert Brosh, National Institute of Aging
Three uL of reaction buffer (25 mM Tris-HCl pH 8.0, 50 mM NaCl, 2 mM MgCl2, 1 mM DTT, 0.01% Tween-20, and 1 nM BLM) was dispensed into a 1536-well Greiner black assay plate via solenoid-valve based nanoliter dispensers. Compounds (23 nl each in columns 5-48) and control (23 nl each in column 2 as dose-response) were transferred to the assay plate via a Kalypsys pin-tool equipped with a 1536-pin array. The plates were incubated for 15 min at room temperature, followed by the addition of 1 ul substrates (100 nM DNA and 2 mM ATP, final concentrations) to start the reaction. The plates were transferred into a ViewLux CCD imager where the reaction was measured in a discontinuous kinetic mode (two reads spaced 15 minutes apart, with intermediate room temperature incubation of the covered assay plate) using the standard red-fluorescence optics (excitation filter 525 nm, emission filter 598 nm). Enzyme-free and vehicle (DMSO) controls were included for signal normalization.
Potency means the concentration at half of the fitted maximal effect.

Chain of RecQ-like DNA helicase BLM (Homo sapiens) (P54132 whole entry, looked up): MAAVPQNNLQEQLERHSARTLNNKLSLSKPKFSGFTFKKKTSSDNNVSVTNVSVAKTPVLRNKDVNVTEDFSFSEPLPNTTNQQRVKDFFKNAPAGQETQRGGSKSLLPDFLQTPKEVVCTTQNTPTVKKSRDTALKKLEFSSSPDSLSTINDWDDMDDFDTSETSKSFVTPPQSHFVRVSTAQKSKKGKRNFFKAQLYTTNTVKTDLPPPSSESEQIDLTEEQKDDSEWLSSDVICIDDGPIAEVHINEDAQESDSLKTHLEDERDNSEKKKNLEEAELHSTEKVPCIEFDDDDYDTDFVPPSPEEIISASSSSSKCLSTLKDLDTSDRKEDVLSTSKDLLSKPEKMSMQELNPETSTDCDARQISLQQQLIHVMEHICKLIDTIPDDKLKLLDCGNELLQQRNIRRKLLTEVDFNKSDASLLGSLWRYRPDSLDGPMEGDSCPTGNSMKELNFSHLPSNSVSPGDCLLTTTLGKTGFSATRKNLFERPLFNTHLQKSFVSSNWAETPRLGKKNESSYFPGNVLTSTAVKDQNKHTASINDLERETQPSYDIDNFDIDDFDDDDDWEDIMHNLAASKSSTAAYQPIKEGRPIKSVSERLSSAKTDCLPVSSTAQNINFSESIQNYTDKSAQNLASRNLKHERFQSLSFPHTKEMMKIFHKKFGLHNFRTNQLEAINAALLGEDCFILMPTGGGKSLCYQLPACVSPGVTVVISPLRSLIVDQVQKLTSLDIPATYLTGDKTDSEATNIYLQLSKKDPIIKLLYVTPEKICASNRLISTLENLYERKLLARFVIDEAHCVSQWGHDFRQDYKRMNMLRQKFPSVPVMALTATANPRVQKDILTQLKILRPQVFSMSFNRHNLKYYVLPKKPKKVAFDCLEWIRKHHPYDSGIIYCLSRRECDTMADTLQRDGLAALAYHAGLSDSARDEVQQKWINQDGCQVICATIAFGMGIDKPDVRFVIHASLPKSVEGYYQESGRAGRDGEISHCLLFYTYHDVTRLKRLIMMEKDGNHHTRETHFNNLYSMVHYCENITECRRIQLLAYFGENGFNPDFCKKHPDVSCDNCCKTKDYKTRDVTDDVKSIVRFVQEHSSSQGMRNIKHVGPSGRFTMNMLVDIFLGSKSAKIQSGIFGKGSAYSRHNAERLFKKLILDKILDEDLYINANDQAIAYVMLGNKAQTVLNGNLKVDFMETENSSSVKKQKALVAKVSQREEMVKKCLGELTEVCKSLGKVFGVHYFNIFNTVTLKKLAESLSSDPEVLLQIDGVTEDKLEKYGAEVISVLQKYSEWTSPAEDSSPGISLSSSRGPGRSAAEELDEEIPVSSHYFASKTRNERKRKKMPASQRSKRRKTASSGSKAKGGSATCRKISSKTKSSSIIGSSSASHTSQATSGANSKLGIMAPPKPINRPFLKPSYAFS

Row | SMILES | Potency | activity change, negative = inhibition
1 | Cc1c(CC(=O)N2CCN(C(=O)C3COc4ccccc4O3)CC2)c(=O)oc2c(O)c(O)ccc12 (stereo not given) | 1.52 µM (active) | 
2 | CC(=O)N(C1=C(Cl)C(=O)c2ccccc2C1=O)c1ccc(C(=O)O)cc1 |  | -6.7% (inactive)
3 | Cc1ccc(-c2nc(SCc3ccc(Br)cc3)n3[nH]c(=O)cc3n2)cc1 | 4.82 µM (active) | 
4 | CSc1nnc(SCc2nc3sc(C(=O)O)c(C)c3c(=O)[nH]2)s1 |  | 4.24% (inactive)
5 | COc1cccc2c1C(=O)c1c(O)c3c(c(O)c1C2=O)CC(O)(C(C)=NNC(=O)c1ccc(Cl)c(Cl)c1)CC3OC1CC(N)C(O)C(C)O1 (stereo not given) | 4.29 µM (active) | 
6 | O=c1[nH]c2ccccc2n2c(-c3ccccc3)nnc12 |  | -24.8% (inactive)
7 | CCOc1ccccc1C(=O)NCc1ccco1 | 19.2 µM (active) | 
8 | COC(=O)/C=C\C(=O)Nc1cccc([N+](=O)[O-])c1 |  | -1.68% (inactive)
9 | COc1ccc(Cl)cc1NC(=O)CCS(=O)(=O)c1ccc(Br)cc1 | 4.82 µM (active) | 
10 | O=C(Nc1ccccc1)c1nnsc1S(=O)(=O)c1ccc(Cl)cc1 |  | -18.7% (inactive)
11 | CCc1ccc2nc3sc(C(=O)Nc4nnc(CC)s4)c(N)c3cc2c1 | 10.8 µM (active) | 
12 | COc1ccc(Cl)cc1-c1cc(C(=O)Nc2cc(OC)c(OC)c(OC)c2)[nH]n1 | 27.1 µM (active) | 
13 | CCN(CC)CCOc1ccc2c(c1)C(=NNC(=O)c1ccccn1)c1cc(OCCN(CC)CC)ccc1-2 |  | -96.5% (inactive)
14 | CN(C)c1nc(Nc2ccc(Cl)c(Cl)c2)nc(N(C)C)n1 |  | -11.5% (inactive)
15 | N#C/C(=C\C1=C(N2CCOCC2)C(=C\c2ccccc2)/CC1)C(=O)Nc1ccccc1F | 21.5 µM (active) | 
